Where a name gives a salt, the structure may show the parent alone. ± gives the standard deviation of the averaged measurements. Over roughly 2,000 compounds, “relative cell viability vs DMSO, compound + 0.2 uM CuET” has its median near 1; the lowest 2% begin near 0.25. Many of the other results were omitted from the sample, so the lowest values are more common in it than they were.

The subject of the assay is TE10. As to the kind of experiment: relative cell viability vs DMSO, compound + 0.2 uM CuET (fraction); TE10 is an esophageal squamous carcinoma line; higher = less cytotoxic. The note with it: 2 µM; co-treatment: CuET (bis(diethyldithiocarbamate)copper) 0.2 uM; 48 h. The procedure:
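TE10 ESCC cells (1,000/well, 384-well plates) were treated with Selleck bioactive library compounds at 2 uM combined with 0.2 uM CuET (copper diethyldithiocarbamate) for 48 h. Viability was read by CellTiter-Glo and expressed relative to DMSO wells. Two technical replicates (A, B).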
Regarding `O=C1c2ccccc2C(=O)c2c1ccc(O)c2O` [Alizarin], the relative cell viability was determined as 1.1 ± 0.029.

As for `CC(=O)Nc1ccccc1` [Acetanilide], the relative cell viability was 1.018 ± 0.0034.

`CC(C)(C)C(=O)Nc1ccc2c(c1)C(=O)C(=O)c1ccccc1-2`: the relative cell viability came out at 0.026 ± 0.0042.

Turning to `COc1ccc(OC)c(C2C(C#N)=C(N)Oc3n[nH]c(-c4ccc5ccccc5c4)c32)c1` (configuration not stated), the relative cell viability amounted to 1.06 ± 0.048.

As to `CN(c1ccccc1CNc1nc(Nc2ccc3c(c2)CC(=O)N3)ncc1C(F)(F)F)S(C)(=O)=O`, the relative cell viability is 0.709 ± 0.029.

In the case of `Nc1ccccc1NC(=O)c1ccc(CNc2nccc(-c3cccnc3)n2)cc1` [Mocetinostat (MGCD0103)], the relative cell viability was determined as 0.249 ± 0.039.

Consider `Cc1ccc(NC(=O)c2ccc(CN3CCN(C)CC3)cc2)cc1Nc1nccc(-c2cccnc2)n1` [Imatinib (STI571)], for which the relative cell viability stood at 1.05 ± 0.1.

`Cc1ccc(NC(=O)c2ccc(CN3CCN(C)CC3)cc2)cc1Nc1nccc(-c2cccnc2)n1` [Imatinib Mesylate (STI571)]: the relative cell viability was 1.43 ± 0.12.

For `Nc1ccccc1NC(=O)c1ccc(CNC(=O)OCc2cccnc2)cc1` [Entinostat (MS-275)], the relative cell viability was found to be 0.321 ± 0.033.

As for `O=C1Cc2c([nH]c3ccc(Br)cc23)-c2ncccc2N1` [1-Azakenpaullone], the relative cell viability worked out at 1.17 ± 0.11.

Regarding `Cc1ccc(-c2csc(NC(=O)c3ccccc3)n2)c(C)c1`, the relative cell viability was 1.22 ± 0.19.

Consider `Cn1c(Nc2ccc(C(F)(F)F)cc2)nc2cc(Oc3ccnc(-c4ncc(C(F)(F)F)[nH]4)c3)ccc21`, for which the relative cell viability was 0.847 ± 0.035.

In the case of `CCCc1nc(C)c2c(=O)nc(-c3cc(S(=O)(=O)N4CCN(CC)CC4)ccc3OCC)[nH]n12` [Vardenafil HCl Trihydrate], the relative cell viability is 1.1 ± 0.062.

With `O=C(c1ccc(F)cc1)N1CCCC(c2nc(-c3ccc(F)cc3)no2)C1` (configuration not stated), the relative cell viability is 1.12 ± 0.22.

Take `C=CC(=O)N1CC(=Cc2ccc([N+](=O)[O-])cc2)C(=O)C(=Cc2ccc([N+](=O)[O-])cc2)C1`: the relative cell viability is 0.126 ± 0.015.

Take `CN1C(C(=O)Nc2ccccn2)=C(O)c2ccccc2S1(=O)=O` [Piroxicam]: the relative cell viability stood at 1.02 ± 0.064.

For `Nc1ccccc1NC(=O)c1cnccn1`, the relative cell viability was 1.16 ± 0.018.

Regarding `CC(C)Oc1ccc2c(=O)c(-c3ccccc3)coc2c1` [Ipriflavone (Osteofix)], the relative cell viability came out at 0.968 ± 0.056.

Turning to `CCC(=O)OCC(=O)[C@@]1(OC(=O)CC)[C@@H](C)C[C@H]2[C@@H]3CCC4=CC(=O)C=C[C@]4(C)[C@@]3(F)[C@@H](O)C[C@@]21C` [Betamethasone Dipropionate], the relative cell viability came to 1.05 ± 0.052.

Take `CC(C)(C)c1ccc(S(=O)(=O)/C=C/C#N)cc1`: the relative cell viability was 0.107 ± 0.0014.

For the compound `Cc1ccc(S(=O)(=O)C=CC#N)cc1`, the relative cell viability amounted to 0.101 ± 0.0039.

For `Cc1cc(C)c(-c2csc(NC(=O)c3ccccc3)n2)c(C)c1`, the relative cell viability turned out to be 1.17 ± 0.069.

With `O=C(NO)c1ccc(CC(=O)N(CCO)c2ccccc2)cc1`, the relative cell viability came to 1.056 ± 0.0057.

With `O=C1NC(=NCc2cccs2)S/C1=C\c1ccc2ncccc2c1`, the relative cell viability came to 1.12 ± 0.078.

As for `CC(Oc1cc(-c2cnn(C3CCNCC3)c2)cnc1N)c1c(Cl)ccc(F)c1Cl` [(S)-crizotinib], the relative cell viability was 1.12 ± 0.028.

In the case of `CC(C)(C)C(=O)OCOP(=O)(COCCn1cnc2c(N)ncnc21)OCOC(=O)C(C)(C)C` [Adefovir Dipivoxil], the relative cell viability was 1.02 ± 0.035.

In the case of `Cc1cc(Nc2cc(CN3CCOCC3)c3nc(C)c(Cc4ccc(Cl)cc4F)n3n2)n[nH]1`, the relative cell viability was determined as 0.92 ± 0.046.

In the case of `O=C1C(c2c(O)[nH]c3ccccc23)=Nc2ccccc21` [Indirubin], the relative cell viability amounted to 0.978 ± 0.15.

Turning to `CC(C)C[C@H](NC(=O)CNC(=O)c1cc(Cl)ccc1Cl)B1OC(=O)CC(CC(=O)O)(C(=O)O)O1` (some centres not stated), the relative cell viability was determined as 0.818 ± 0.048.

For the compound `O=C1N=C(O)NC1(c1ccccc1)c1ccccc1` [Phenytoin sodium], the relative cell viability was determined as 0.961 ± 0.045.

In the case of `COc1ccc(Cn2ccc3ccc(C(=O)NO)cc32)cc1`, the relative cell viability was determined as 0.685 ± 0.085.

`CCN(CC)Cc1ccc2cc(COC(=O)Nc3ccc(C(=O)NO)cc3)ccc2c1` [Givinostat (ITF2357)]: the relative cell viability was 0.192 ± 0.018.

`CCN(CC)CCNC(=O)c1ccc(N)cc1` [Procainamide HCl]: the relative cell viability is 0.957 ± 0.026.

Turning to `C=CC(=O)N1CCN(C(=O)CNc2cc(I)c(Cl)cc2O)CC1` [K-Ras(G12C) inhibitor 12], the relative cell viability came out at 1.06 ± 0.13.

As to `C=CC(C)(C)c1cc(C=CC(=O)c2ccc(O)cc2)c(OC)cc1O` [Licochalcone A], the relative cell viability is 1.008 ± 0.0053.

On to `CN1CC[C@@H](c2c(O)cc(O)c3c(=O)cc(-c4ccccc4Cl)oc23)[C@@H]1CO`, for which the relative cell viability turned out to be 0.7 ± 0.044.

For the compound `CNC(=O)c1c(F)cccc1Nc1nc(Nc2cc3c(cc2OC)CCN3C(=O)CN(C)C)nc2[nH]ccc12`, the relative cell viability was 1.06 ± 0.1.

For `CC1(C)O[C@@H]2C[C@H]3[C@@H]4CCC5=CC(=O)CC[C@]5(C)[C@@]4(F)[C@@H](O)C[C@]3(C)[C@]2(C(=O)CCl)O1` [Halcinonide], the relative cell viability was 0.905 ± 0.0084.

In the case of `NC(=O)c1ccc(-c2nc(-c3ccc4c(c3)OCCO4)c(-c3ccccn3)[nH]2)cc1`, the relative cell viability amounted to 0.996 ± 0.12.

On to `CC(COc1ccccc1)N(CCCl)Cc1ccccc1` (configuration not stated) [Phenoxybenzamine HCl], for which the relative cell viability turned out to be 1.07 ± 0.07.

On to `C/C(=C\C(=O)Nc1ccccc1C(=O)O)c1ccc2ccccc2c1`, for which the relative cell viability was found to be 1.14 ± 0.058.

Take `CC(C)N(CCC(=O)c1ccc2ccccc2c1)Cc1ccccc1`: the relative cell viability was found to be 0.1814 ± 0.0002.

`Cn1cc(-c2ccc3c(c2)CCN3C(=O)Cc2cccc(C(F)(F)F)c2)c2c(N)ncnc21`: the relative cell viability is 0.897 ± 0.087.

For `CN(C)CCN1C(=O)c2cccc3cc(N)cc(c23)C1=O` [Amonafide], the relative cell viability came out at 1.042 ± 0.0065.

Turning to `COc1ccc(C2=NC(c3ccc(Cl)cc3)C(c3ccc(Cl)cc3)N2C(=O)N2CCNC(=O)C2)c(OC(C)C)c1` (configuration not stated) [Nutlin-3b], the relative cell viability was 1.17 ± 0.094.

As to `COc1ccc(C2=NC(c3ccc(Cl)cc3)C(c3ccc(Cl)cc3)N2C(=O)N2CCNC(=O)C2)c(OC(C)C)c1` (configuration not stated) [Nutlin-3a], the relative cell viability stood at 1.149 ± 0.0057.

`O=C(Oc1cc(S(=O)(=O)c2ccccc2)ccc1[N+](=O)[O-])c1ccc(Cl)cc1`: the relative cell viability was found to be 1.04 ± 0.07.

Regarding `Nc1ccc(-c2ccc3ncc4ccc(=O)n(-c5cccc(C(F)(F)F)c5)c4c3c2)cn1` [Torin 2], the relative cell viability was found to be 0.569 ± 0.16.

For `COc1ccc(-c2ccc3ncc4c(c3c2)n(-c2ccc(N3CCNCC3)c(C(F)(F)F)c2)c(=O)n4C)cn1`, the relative cell viability was 0.104 ± 0.0046.

As for `COc1cc(-c2cc(-c3ccc(N4CCNCC4)cc3)cnc2C)cc(OC)c1OC`, the relative cell viability is 0.87 ± 0.053.

In the case of `Cc1c(NC(=O)c2ccc(C(C)(C)C)cc2)cccc1-c1cn(C)c(=O)c(Nc2ccc(C(=O)N3CCOCC3)cc2)n1`, the relative cell viability was determined as 1.04 ± 0.046.

As to `Cc1ccccc1C(=O)Nc1ccc(C(=O)N2CCCC(O)c3cc(Cl)ccc32)c(C)c1` (configuration not stated) [Tolvaptan], the relative cell viability came out at 1.05 ± 0.075.
